ALDH1A1 block – inhibitors of human aldehyde dehydrogenase 1A1; 7.3% of 220,000 active; Purified ALDH1A1, NADH fluorescence, propionaldehyde substrate; Potency, µM (series often up to 75.3 µM), for inactives: top-dose activity, negative = inhibition, hits mostly inhibitors; P00352; AID 1030;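 note: potency is the fitted concentration of half-maximal effect; plate controls were no enzyme wells and a reference inhibitor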
Target sequence (P00352 whole entry, looked up): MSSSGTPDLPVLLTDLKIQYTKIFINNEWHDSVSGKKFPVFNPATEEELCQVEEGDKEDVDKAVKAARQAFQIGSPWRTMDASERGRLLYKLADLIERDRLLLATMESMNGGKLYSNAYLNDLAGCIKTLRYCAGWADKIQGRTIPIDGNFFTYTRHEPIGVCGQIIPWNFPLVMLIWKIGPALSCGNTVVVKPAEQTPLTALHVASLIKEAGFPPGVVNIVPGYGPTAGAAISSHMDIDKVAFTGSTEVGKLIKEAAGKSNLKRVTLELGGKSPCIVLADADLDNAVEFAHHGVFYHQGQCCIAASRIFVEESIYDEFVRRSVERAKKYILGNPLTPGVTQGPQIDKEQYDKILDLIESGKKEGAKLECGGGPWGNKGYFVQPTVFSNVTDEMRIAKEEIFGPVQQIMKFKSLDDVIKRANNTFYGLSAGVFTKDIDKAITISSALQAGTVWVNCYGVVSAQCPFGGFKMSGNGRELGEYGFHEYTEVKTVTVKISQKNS
PNC assembly inh – blocks assembly of the perinucleolar compartment; PC3M PTB-GFP, PNC prevalence imaging, 16 h; hits give low values; activity change (PNC), negative = inhibition, % at 10 µM; AID 2417; 3.1% of 140,000 active;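 active = readout at or below -70, meaning at least 70% loss of cells showing the perinucleolar compartment, a nuclear body marking cancer cells; inconclusive = readout between -30 and a set limit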;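 note: plate controls were DMSO wells for no effect and camptothecin positive control wells for full effect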
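Compounds are pinned in duplicate onto adhered PC3M cells stably expressing GFP-tagged PTB and incubated 16 h at 37 C. Cells are then fixed, nuclei stained with Hoechst, and PNC-positive cells counted.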
HPGD inh – blocks human HPGD enzyme activity; P15428; purified HPGD, NADH fluorescence kinetic, PGE2 substrate; Potency, µM, without a hit: at the top dose activity change, negative = inhibition, actives largely listed as inhibitors; 4.3% of 150,000 active; AID 894; note: potency is the fitted concentration of half-maximal effect
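20 nM HPGD preincubated 15 min at room temperature with compound in 50 mM Tris-HCl pH 8, 0.01% Tween 20. Started with 1 mM NAD+ and 30 uM prostaglandin E2; NADH fluorescence (360/450 nm) read 5 times over 30-s intervals, last minus first.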
Numbers without * were called inactive; [ ] = another dose, or the depositor's remark. An excerpt weighted towards active compounds, which were near 11% of everything screened. Unless noted, calls come from the whole dose curve; as a rule, active = well fitted inhibition curve with a large enough effect (not every such curve was filed as active); inconclusive = small, poorly fitted or top-dose-only effect, or another doubt; inactive = no such curve, though single readings can be large or run the other way. Unless noted, % is set by controls: 0 for no effect and ±100 for the full control effect.

What do the screens show for `CC(C)CNC1=C(C(=S)Nc2ccccc2)C(=O)CC(C)(C)C1`?
ALDH1A1 block: inconclusive; PNC assembly inh: 14; HPGD inh: 0%

Results for Cc1ccc(-n2cccc2C(=S)N=P(N(C)C)(N(C)C)N(C)C)cc1 ?
ALDH1A1 block: 10µM*; PNC assembly inh: 11; HPGD inh: inconclusive

Results for COCCNC(=S)N1CCC(NC(=O)Nc2ccc(C)cc2)CC1 ?
ALDH1A1 block: 9%

How did Cc1ccc(CSc2nnc(-c3ccc(S(=O)(=O)N4CCCC4)cc3)o2)cc1 do in these assays?
ALDH1A1 block: 2%; PNC assembly inh: -92*; HPGD inh: -7%

Results for NC(=S)N/N=C\c1ccc(-c2cccc(Cl)c2Cl)o1 ?
ALDH1A1 block: 32µM*; PNC assembly inh: 10; HPGD inh: inconclusive

How did COC(=O)c1ccc(COC(=O)c2ccccc2OC)cc1 do in these assays?
ALDH1A1 block: 4%; PNC assembly inh: -18; HPGD inh: -22%

How did COc1cccc(CN2CCNC(=O)C2CC(=O)N(Cc2cnn(C)c2)C(C)C)c1 (stereo unspecified) do in these assays?
ALDH1A1 block: -1%

How did O=C(Cn1nc(Cc2cccnc2)c2ccccc2c1=O)NCc1ccc(F)cc1 do in these assays?
ALDH1A1 block: 8%; PNC assembly inh: 57; HPGD inh: -2%

How did Nc1cc(Oc2ccc(F)cc2F)cc([N+](=O)[O-])c1 do in these assays?
ALDH1A1 block: 0%

Results for CCOC(=O)c1c(NC(=O)C(F)(OC)C(F)(F)F)sc2c1CCN(C)C2 (stereo unspecified) ?
ALDH1A1 block: inconclusive; PNC assembly inh: 2; HPGD inh: -21%

What do the screens show for `COc1cc(/C=N/NC(=O)CN(Cc2ccco2)S(=O)(=O)c2ccccc2)ccc1O`?
ALDH1A1 block: -5%; PNC assembly inh: 12; HPGD inh: -14%

Results for O=C(Nc1ccccc1)c1ccc(S(=O)(=O)N2CCOCC2)cc1 ?
ALDH1A1 block: -8%; PNC assembly inh: inconclusive; HPGD inh: -13%

What do the screens show for `CN(c1ccccc1)S(=O)(=O)c1cccc(NC(=O)CSc2nncs2)c1`?
ALDH1A1 block: 2%; PNC assembly inh: 0; HPGD inh: -22%

Results for COCCn1c(SCC(=O)N(C)C2CCS(=O)(=O)C2)nc2ccccc2c1=O (stereo unspecified) ?
ALDH1A1 block: 9%

How did COc1cccc(Cn2c(=O)c(-c3cccs3)nc3cncnc32)c1 do in these assays?
ALDH1A1 block: -11%

Results for CN(C)c1ccnc(Oc2ccc(C(C)(C)C)cc2)c1C#N ?
ALDH1A1 block: inconclusive; PNC assembly inh: 33; HPGD inh: 35µM*

What do the screens show for `COc1ccccc1-c1nnc2sc(C3CCCCC3)nn12`?
ALDH1A1 block: -11%; PNC assembly inh: -9; HPGD inh: 28µM*

How did CCOc1ncccc1C(=O)OCc1cccc([N+](=O)[O-])c1 do in these assays?
ALDH1A1 block: 5%

Results for Cc1ccc(/C=C/C(=O)N2CC(C)CC(C)C2)o1 (stereo unspecified) ?
ALDH1A1 block: 10µM*; PNC assembly inh: 26; HPGD inh: inconclusive

Results for Cc1c(NC(=O)C(C)N2C(=O)NC3(CCC(C)CC3)C2=O)c(=O)n(-c2ccccc2)n1C (stereo unspecified) ?
ALDH1A1 block: -7%

What do the screens show for `CC1CC(C)(C)NC(=S)N1CCCC(=O)N1CCN(c2ccc(F)cc2)CC1` (stereo unspecified)?
ALDH1A1 block: -9%; PNC assembly inh: inconclusive; HPGD inh: -2%

Results for O=C(Nc1cccnc1)c1ccccc1-c1nc(-c2ccccc2F)no1 ?
ALDH1A1 block: 11µM*; PNC assembly inh: -25; HPGD inh: 1%

What do the screens show for `CC(C)OC(=O)C[C@H](NC(=O)OC(C)(C)C)c1ccccc1`?
ALDH1A1 block: 2%[13.5 µM]

What do the screens show for `O=c1cc(CSc2nnc(-c3cccs3)n2Cc2ccccc2)nc2sc3ccccc3n12`?
ALDH1A1 block: 7.9µM*; PNC assembly inh: 9; HPGD inh: -6%

What do the screens show for `O=C1C(=O)N(CC(=O)N2CCCC2)c2ccccc21`?
ALDH1A1 block: 3.5µM*

How did COc1cc(/C=C2/SC(=S)N(C)C2=O)ccc1OC(=O)c1ccco1 do in these assays?
ALDH1A1 block: -12%; PNC assembly inh: -8; HPGD inh: -17%

Results for CCOC(=O)c1cc(-c2ccc(C)cc2)n(CCC(=O)NCCCOC)c1C ?
ALDH1A1 block: 4%; PNC assembly inh: -18; HPGD inh: -28%

Results for CCOC(=O)CNC(=O)O[C@H]1C(=O)c2cc(OC)ccc2O[C@@H]1c1ccc(OC)c(Br)c1 ?
ALDH1A1 block: -3%; HPGD inh: -9%

How did CC1(C)Cc2c(sc3c2c(=N)n(Cc2ccco2)c(=O)n3CC(=O)Nc2ccccc2)CO1 do in these assays?
ALDH1A1 block: inconclusive; PNC assembly inh: inconclusive; HPGD inh: -9%

How did O=C(C1COc2ccccc2O1)N1CCCC1 (stereo unspecified) do in these assays?
ALDH1A1 block: inconclusive; PNC assembly inh: inconclusive; HPGD inh: 13µM*

How did COc1cc(O)oc1C=Nc1ccccc1 do in these assays?
ALDH1A1 block: 20µM*; PNC assembly inh: 12; HPGD inh: -26%

What do the screens show for `COC(=O)C(CO)NC(=O)C(C)NC(=O)CNC(=O)OCc1ccccc1` (stereo unspecified)?
ALDH1A1 block: 4%

What do the screens show for `Cc1ccc(NS(=O)(=O)c2cc(C(=O)O)ccc2Cl)c(C)c1`?
ALDH1A1 block: -4%; PNC assembly inh: 216; HPGD inh: -9%

What do the screens show for `O=C(NC(=S)N1CCCCC1)C12CC3CC(CC(C3)C1)C2`?
ALDH1A1 block: -10%; PNC assembly inh: -24; HPGD inh: -11%

What do the screens show for `O=C(COC(=O)c1ccc[nH]c1=O)c1ccc(Cl)s1`?
ALDH1A1 block: -10%; PNC assembly inh: -23; HPGD inh: -10%

How did Nc1ccc2c(c1)C(=O)c1ccccc1C2=O do in these assays?
ALDH1A1 block: inconclusive; HPGD inh: -8%

What do the screens show for `C=CCOc1c(OC)cc(Cl)cc1C1NC(=O)NC(C)=C1C(C)=O` (stereo unspecified)?
ALDH1A1 block: 10%; PNC assembly inh: 10; HPGD inh: -4%

What do the screens show for `Cn1c(CSc2nc3ccc(Br)cc3[nH]2)nc2ccccc21`?
ALDH1A1 block: 4%; PNC assembly inh: 55; HPGD inh: -7%

Results for COc1cc(/C=N/NC(=O)CC2(C)OCCCO2)ccc1OCc1ccc(Cl)cc1Cl ?
ALDH1A1 block: 0%; PNC assembly inh: 62; HPGD inh: -22%

Results for COc1ccc(S(N)(=O)=O)cc1C(N)=O ?
ALDH1A1 block: 11%

What do the screens show for `NC(=S)Nc1cccc2cc3ccccc3cc12`?
ALDH1A1 block: inconclusive; PNC assembly inh: -1; HPGD inh: -17%

What do the screens show for `NS(=O)(=O)c1ccc(CCN=Cc2ccccc2O)cc1`?
ALDH1A1 block: 8%; PNC assembly inh: 9; HPGD inh: 0%

How did Cc1cc(NC(=O)CSc2nnnn2-c2ccccc2)no1 do in these assays?
ALDH1A1 block: 16µM*

How did COc1ccc(OC)c(C(c2nnnn2Cc2ccccc2)N2CCN(C)CC2)c1 (stereo unspecified) do in these assays?
ALDH1A1 block: 4%; PNC assembly inh: 4; HPGD inh: 0%

How did NS(=O)(=O)c1ccc(NC(=S)NCc2ccc(Cl)cc2)cc1 do in these assays?
ALDH1A1 block: 22µM*; PNC assembly inh: 54; HPGD inh: 20µM*

Source: PubChem
